Data taken from PubChem BioAssay (NCI).
Values joined by “and” are separate entries in the source; they are usually repeats but may differ in a detail not shown here. Identical values can stand only once. About 79,000 compounds went through this panel and 15% of them were active in at least one assay; those are over-represented in the sample as a whole. Active and inactive are the calls of the source. No stated cut-off is given here; in the data, active means growth inhibition above about 70%; inactive means the rest.

Columns and labels:
[1] = NCI Yeast Anticancer Drug Screen. Data for the wt2 strain (AID 169);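 further: 0% = growth of vehicle-treated yeast cultures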; conditions: S. cerevisiae wt2 strain growth inhibition, stronger effect = higher value
Outline: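 Treated yeast vs. vehicle-treated yeast: growth inhibition determined.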

[2] = NCI Yeast Anticancer Drug Screen. Data for the mlh1 strain (AID 171);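 further: 0% = growth of vehicle-treated control cultures of the same strain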; conditions: S. cerevisiae mlh1 strain growth inhibition, stronger effect = higher value
Outline: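 A yeast strain with a defined genetic lesion serves as the test organism. Cultures receive compound or vehicle, and growth is measured.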

[3] = NCI Yeast Anticancer Drug Screen. Data for the sgs1 strain (AID 173);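 further: 0% = growth of vehicle-only control cultures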; conditions: S. cerevisiae sgs1 mutant, stronger effect = higher value
Outline: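 A genetically defined yeast mutant is incubated with the test compound, and its growth is compared to that of the same strain given vehicle.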

[4] = NCI Yeast Anticancer Drug Screen. Data for the mlh1 rad18 strain (AID 175); conditions: S. cerevisiae mlh1 rad18 strain growth inhibition, stronger effect = higher value
Outline: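 Steps: expose repair-defective yeast to compound; measure growth; express inhibition against vehicle-treated controls.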

[5] = NCI Yeast Anticancer Drug Screen. Data for the rad18 strain (AID 177); conditions: S. cerevisiae rad18 mutant growth inhibition, stronger effect = higher value
Outline: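 Measured value is growth inhibition of a yeast strain bearing a DNA repair alteration, referenced to vehicle-treated cells.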

[6] = NCI Yeast Anticancer Drug Screen. Data for the rad52 strain (AID 147);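 further: 0% = growth of vehicle-treated control cultures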; conditions: S. cerevisiae rad52 mutant growth inhibition, stronger effect = higher value
Outline: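 Here a repair-compromised yeast strain receives each compound; its growth is then quantified and normalised to vehicle-only controls.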

[7] = NCI Yeast Anticancer Drug Screen. Data for the wt1 strain (AID 149);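 further: 0% = growth of vehicle-treated wt1 cultures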; conditions: S. cerevisiae wt1 strain (SPY 50644) growth inhibition, stronger effect = higher value
Outline: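 Measured: growth of wt1 yeast under compound versus vehicle treatment, reported as inhibition.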

[8] = NCI Yeast Anticancer Drug Screen. Data for the rad50EPP+ strain (AID 151);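 further: 0% = growth of vehicle-treated control cultures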; conditions: S. cerevisiae rad50 mutant strain, stronger effect = higher value
Outline: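 Read-out is yeast growth inhibition relative to vehicle; cells used were the rad50EPP+ strain.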

[9] = NCI Yeast Anticancer Drug Screen. Data for the mgt1 strain (AID 153); conditions: S. cerevisiae mgt1 mutant growth inhibition, stronger effect = higher value
Outline: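 Measured: inhibition of mgt1 yeast growth by compound, normalized to vehicle-treated cultures.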

[10] = NCI Yeast Anticancer Drug Screen. Data for the rad50 strain (AID 155);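 further: 0% = growth of vehicle-only cultures of the same strain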; conditions: S. cerevisiae rad50 strain growth inhibition, stronger effect = higher value
Outline: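 Growth of the mutant yeast was measured after compound exposure and referenced to vehicle-treated cultures.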

[11] = NCI Yeast Anticancer Drug Screen. Data for the mec2-1 strain (AID 157); conditions: S. cerevisiae mec2-1 strain, stronger effect = higher value
Outline: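 Using mec2-1 yeast: add compound, measure growth, express inhibition versus vehicle-treated cultures.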

[12] = NCI Yeast Anticancer Drug Screen. Data for the rad14 strain (AID 159);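 further: 0% = growth of vehicle-treated control cultures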; conditions: S. cerevisiae rad14 strain growth inhibition, stronger effect = higher value
Outline: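 Here, inhibition of yeast growth was measured after compound exposure, using a strain with a genetic defect in DNA damage repair and vehicle-treated cultures as the reference.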

[13] = NCI Yeast Anticancer Drug Screen. Data for the sgs1 mgt1 strain (AID 161);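 further: 0% = growth of cultures given vehicle only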; conditions: S. cerevisiae sgs1 mgt1 strain, stronger effect = higher value
Outline: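 Growth of a repair-deficient yeast mutant was monitored after compound treatment and expressed as inhibition relative to vehicle-treated cultures.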

[14] = NCI Yeast Anticancer Drug Screen. Data for the CLN2oe strain (AID 163);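 further: 0% = growth of vehicle-only control cultures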; conditions: S. cerevisiae CLN2oe strain, stronger effect = higher value
Outline: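 Whole-cell yeast growth assay. A strain engineered for altered cell-cycle control received compound, and inhibition relative to vehicle-treated cultures was recorded.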

[15] = NCI Yeast Anticancer Drug Screen. Data for the cln2 rad14 strain (AID 165);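 further: 0% = growth equal to vehicle treated cultures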; conditions: S. cerevisiae cln2 rad14 strain, stronger effect = higher value
Outline: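 Yeast strain cln2 rad14, bearing defects in cell cycle control and DNA repair, serves as the test system; values reflect growth inhibition compared with vehicle.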

[16] = NCI Yeast Anticancer Drug Screen. Data for the bub3 strain (AID 167); conditions: S. cerevisiae bub3 mutant strain, stronger effect = higher value
Outline: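 Whole-cell yeast assay. The mutant strain was incubated with compounds, and growth inhibition was determined by comparison with vehicle-treated cells.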

[17] = at 5.0 µM (retest, dose inferred, filed as 0.5)
[18] = at 50.0 µM (retest, dose inferred, filed as 5.0)

Measured: growth inhibition

Cc1ccc(Sc2ccccc2N)cc1
inactive: [1]; at 1.2 µM -16% | [1]; at 3.7 µM -2% | [1]; at 11.0 µM -17% | [1]; at 33.0 µM 35% | [2]; at 1.2 µM 5% | [2]; at 3.7 µM -6% | [2]; at 11.0 µM 14% | [2]; at 33.0 µM 57% | [3]; at 1.2 µM 8% | [3]; at 3.7 µM -2% | [3]; at 11.0 µM -3% | [3]; at 33.0 µM 51% | [4]; [17] 32% and 37% | [5]; at 1.2 µM -16% | [5]; at 3.7 µM -13% | [5]; at 11.0 µM -21% | [5]; at 33.0 µM 12%
active: [1]; at 100.0 µM 98% | [2]; at 100.0 µM 98% | [3]; at 100.0 µM 98% | [4]; [18] 90% and 73% | [4]; at 50.0 µM 90.5% and 91% | [5]; at 100.0 µM 98%

O=c1nc2n(Cc3ccccc3)c3ccccc3nc-2c(=O)[nH]1
inactive: [6]; at 1.2 µM 0% | [6]; at 3.7 µM 2% | [6]; at 11.0 µM 6% | [6]; at 33.0 µM 4% | [6]; at 100.0 µM 4% | [7]; at 1.2 µM -1% | [7]; at 3.7 µM 4% | [7]; at 11.0 µM 2% | [7]; at 33.0 µM 2% | [7]; at 100.0 µM 3% | [8]; at 1.2 µM 7% | [8]; at 3.7 µM 30% | [9]; at 1.2 µM -5% | [9]; at 3.7 µM 5% | [10]; at 1.2 µM -2% | [10]; at 3.7 µM -1% | [10]; [17] -15% | [10]; at 11.0 µM 2% | [10]; at 33.0 µM -1% | [10]; [18] 13% | [10]; at 50.0 µM 26.1% | [10]; at 100.0 µM 1% | [11]; at 1.2 µM -2% | [11]; at 3.7 µM 3% | [11]; [17] -2% | [11]; at 11.0 µM 5% | [11]; at 33.0 µM 6% | [11]; [18] -5% | [11]; at 50.0 µM 37.9% | [11]; at 100.0 µM 12% | [12]; at 1.2 µM 0% | [12]; at 3.7 µM 3% | [12]; at 11.0 µM 5% | [12]; at 33.0 µM 1% | [12]; at 100.0 µM 1% | [13]; [17] 39% | [14]; at 1.2 µM -12% | [14]; at 3.7 µM -7% | [14]; at 11.0 µM 3% | [14]; at 33.0 µM 5% | [14]; at 100.0 µM 0% | [15]; [17] 6% | [15]; [18] 22% | [15]; at 50.0 µM 28.2% | [16]; at 1.2 µM -3% | [16]; at 3.7 µM -6% | [16]; [17] 19% | [16]; at 11.0 µM -3% | [16]; at 33.0 µM -6% | [16]; [18] 1% | [16]; at 50.0 µM 11.4% | [16]; at 100.0 µM -8% | [1]; at 1.2 µM -2% | [1]; at 3.7 µM 3% | [1]; at 11.0 µM 67% | [2]; at 1.2 µM -3% | [2]; at 3.7 µM 3% | [2]; at 11.0 µM 65% | [3]; at 1.2 µM -2% | [3]; at 3.7 µM 11% | [4]; [17] 37% | [4]; [18] 39% | [4]; at 50.0 µM 26.6% | [5]; at 1.2 µM 0% | [5]; at 3.7 µM 1% | [5]; at 11.0 µM 4% | [5]; at 33.0 µM 9% | [5]; at 100.0 µM 9%
active: [8]; at 11.0 µM 74% | [8]; at 33.0 µM 92% | [8]; at 100.0 µM 97% | [9]; at 11.0 µM 74% | [9]; at 33.0 µM 94% | [9]; at 100.0 µM 96% | [13]; [18] 96% | [13]; at 50.0 µM 97.2% | [1]; at 33.0 µM 93% | [1]; at 100.0 µM 96% | [2]; at 33.0 µM 93% | [2]; at 100.0 µM 97% | [3]; at 11.0 µM 74% | [3]; at 33.0 µM 94% | [3]; at 100.0 µM 97%
